Source: PubChem BioAssay (NCATS)
Results filed as inconclusive are left out. Activity calls are given as the source filed them. The call rests on the fitted dose curve; in most records, active means well fitted inhibition curve with a large enough effect; inconclusive means small, poorly fitted or top-dose-only effect; inactive means flat fitted curve, though single readings scatter.

What was measured:
[1] = qHTS profiling for inhibitors of Plasmodium falciparum proliferation (AID 504749);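 on activity, negative = inhibition: 0% = DMSO vehicle and full inhibition = artemisinin control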; on all read-outs here: nearly all actives have a fitted effect of over 60% in size; conditions: P. falciparum in erythrocytes, SYBR Green DNA, 72 h; for activity, negative = inhibition: at 28.7 µM (top of the series)
How it was run: (§1)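 Infected RBCs, 0.3% parasitemia/2.5% Hct final; cpd 72 h, 37 C, 5% CO2; lysis buffer with saponin/triton/SYBR Green I, o/n RT dark; FI 485/535; norm. to artemisinin (0.29 uM) and DMSO.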

[2] = system: 3D7; test: as above; conditions: P. falciparum in erythrocytes, SYBR Green DNA, 72 h; series mostly up to 28.7 µM
How it was run: as §1

[3] = system: 7G8; test: as above; conditions: P. falciparum in erythrocytes, SYBR Green DNA, 72 h; series mostly up to 28.7 µM
How it was run: as §1

[4] = system: AA1029; test: as above; conditions: P. falciparum in erythrocytes, SYBR Green DNA, 72 h; series mostly up to 28.7 µM
How it was run: as §1

[5] = system: AS120; test: as above; conditions: P. falciparum in erythrocytes, SYBR Green DNA, 72 h; series mostly up to 28.7 µM
How it was run: as §1

[6] = system: ATS189; test: as above; conditions: P. falciparum in erythrocytes, SYBR Green DNA, 72 h; series mostly up to 28.7 µM
How it was run: as §1

[7] = system: ATS95; test: as above; conditions: P. falciparum in erythrocytes, SYBR Green DNA, 72 h; series mostly up to 28.7 µM
How it was run: as §1

[8] = system: C2A; test: as above; conditions: P. falciparum in erythrocytes, SYBR Green DNA, 72 h; series mostly up to 28.7 µM
How it was run: as §1

[9] = system: CP185; test: as above; conditions: P. falciparum in erythrocytes, SYBR Green DNA, 72 h; series mostly up to 28.7 µM
How it was run: as §1

[10] = system: CP191; test: as above; conditions: P. falciparum in erythrocytes, SYBR Green DNA, 72 h; series mostly up to 28.7 µM
How it was run: as §1

[11] = system: CP192; test: as above; conditions: P. falciparum in erythrocytes, SYBR Green DNA, 72 h; series mostly up to 28.7 µM
How it was run: as §1

[12] = system: CP194; test: as above; conditions: P. falciparum in erythrocytes, SYBR Green DNA, 72 h; series mostly up to 28.7 µM
How it was run: as §1

[13] = system: CP201; test: as above; conditions: P. falciparum in erythrocytes, SYBR Green DNA, 72 h; series mostly up to 28.7 µM
How it was run: as §1

[14] = system: CP203; test: as above; conditions: P. falciparum in erythrocytes, SYBR Green DNA, 72 h; series mostly up to 28.7 µM
How it was run: as §1

[15] = system: CP211; test: as above; conditions: P. falciparum in erythrocytes, SYBR Green DNA, 72 h; series mostly up to 28.7 µM
How it was run: as §1

[16] = system: CP215; test: as above; conditions: P. falciparum in erythrocytes, SYBR Green DNA, 72 h; series mostly up to 28.7 µM
How it was run: as §1

[17] = system: CP217; test: as above; conditions: P. falciparum in erythrocytes, SYBR Green DNA, 72 h; series mostly up to 28.7 µM
How it was run: as §1

[18] = system: CP237; test: as above; conditions: P. falciparum in erythrocytes, SYBR Green DNA, 72 h; series mostly up to 28.7 µM
How it was run: as §1

[19] = system: CP238; test: as above; conditions: P. falciparum in erythrocytes, SYBR Green DNA, 72 h; series mostly up to 28.7 µM
How it was run: as §1
Potency means the concentration at half of the fitted maximal effect.

Nc1ncnc2c1ncn2[C@@H]1O[C@H](COP(=O)(O)OP(=O)(O)OP(=O)(O)O)[C@@H](O)[C@H]1O
inactive: activity, negative = inhibition ([1]; parasite line A) 19.4% | activity, negative = inhibition ([1]; parasite line B) 9.47% | Potency [2] | Potency [3] | Potency [4] | Potency [5] | Potency [6] | Potency [7] | Potency [8] | Potency [9] | Potency [10] | Potency [11] | Potency [12] | Potency [13] | Potency [14] | Potency [15] | Potency [16] | Potency [17] | Potency [18] | Potency [19]

COC(C(=O)C(O)C(C)O)C1Cc2cc3cc(OC4CC(OC5CC(O)C(O)C(C)O5)C(O)C(C)O4)c(C)c(O)c3c(O)c2C(=O)C1OC1CC(OC2CC(OC3CC(C)(O)C(O)C(C)O3)C(O)C(C)O2)C(O)C(C)O1 (stereo unspecified)
active: Potency ([1]; parasite line A) 158 nM | Potency ([1]; parasite line B) 224 nM | Potency [2] 282 nM | Potency [3] 70.8 nM | Potency [4] 141 nM | Potency [5] 112 nM | Potency [6] 282 nM | Potency [7] 178 nM | Potency [8] 251 nM | Potency [9] 251 nM | Potency [10] 224 nM | Potency [11] 3010 nM | Potency [12] 3010 nM | Potency [13] 2690 nM | Potency [14] 3010 nM | Potency [15] 2690 nM | Potency [16] 2390 nM | Potency [17] 282 nM | Potency [18] 100 nM | Potency [19] 251 nM

COc1ccc2c3c1O[C@H]1C[C@@H](O)C=C[C@@]31CCN(C)C2
inactive: activity, negative = inhibition ([1]; parasite line A) 7.86% | activity, negative = inhibition ([1]; parasite line B) -0.584% | Potency [2] | Potency [3] | Potency [4] | Potency [5] | Potency [6] | Potency [7] | Potency [8] | Potency [9] | Potency [10] | Potency [11] | Potency [12] | Potency [13] | Potency [14] | Potency [15] | Potency [16] | Potency [17] | Potency [18] | Potency [19]

CN=C(NC#N)Nc1ccc(C2=NNC(=O)C[C@@H]2C)cc1
inactive: activity, negative = inhibition ([1]; parasite line A) 13.8% | activity, negative = inhibition ([1]; parasite line B) 8.03% | Potency [2] | Potency [3] | Potency [4] | Potency [5] | Potency [6] | Potency [7] | Potency [8] | Potency [9] | Potency [10] | Potency [17] | Potency [18] | Potency [19]

CCCCCCC(O)C/C=C/CCCCCCCC(=O)O (stereo unspecified)
inactive: activity, negative = inhibition ([1]; parasite line A) -1.16% | activity, negative = inhibition ([1]; parasite line B) 3.04% | Potency [2] | Potency [3] | Potency [4] | Potency [5] | Potency [6] | Potency [7] | Potency [8] | Potency [9] | Potency [10] | Potency [11] | Potency [12] | Potency [13] | Potency [14] | Potency [16] | Potency [17] | Potency [18] | Potency [19]

O=C(COc1ccc(Cl)cc1)OCCNC12CC3CC(CC(C3)C1)C2
inactive: activity, negative = inhibition ([1]; parasite line A) 9.51% | activity, negative = inhibition ([1]; parasite line B) 10.7% | Potency [2] | Potency [3] | Potency [4] | Potency [5] | Potency [6] | Potency [7] | Potency [8] | Potency [9] | Potency [10] | Potency [11] | Potency [12] | Potency [13] | Potency [14] | Potency [15] | Potency [16] | Potency [17] | Potency [19]

CCCCCCCCCCCC[n+]1ccc2ccccc2c1
active: Potency ([1]; parasite line A) 794 nM | Potency ([1]; parasite line B) 501 nM | Potency [2] 1120 nM | Potency [3] 316 nM | Potency [4] 1260 nM | Potency [5] 1410 nM | Potency [6] 1000 nM | Potency [7] 2000 nM | Potency [8] 708 nM | Potency [9] 562 nM | Potency [10] 562 nM | Potency [11] 601 nM | Potency [12] 1200 nM | Potency [13] 1690 nM | Potency [14] 849 nM | Potency [15] 675 nM | Potency [16] 1070 nM | Potency [17] 891 nM | Potency [18] 631 nM | Potency [19] 631 nM

Cc1ccccc1
inactive: activity, negative = inhibition ([1]; parasite line A) 1.71% | activity, negative = inhibition ([1]; parasite line B) 0.119% | Potency [2] | Potency [3] | Potency [4] | Potency [5] | Potency [6] | Potency [7] | Potency [8] | Potency [9] | Potency [10] | Potency [11] | Potency [12] | Potency [13] | Potency [14] | Potency [15] | Potency [16] | Potency [17] | Potency [18] | Potency [19]

O=C(O)CN(CCN(CC(=O)O)CC(=O)O)CC(=O)O
inactive: activity, negative = inhibition ([1]; parasite line A) -1.94% | activity, negative = inhibition ([1]; parasite line B) 14.3% | Potency [2] | Potency [3] | Potency [4] | Potency [5] | Potency [6] | Potency [7] | Potency [8] | Potency [9] | Potency [10] | Potency [11] | Potency [12] | Potency [13] | Potency [14] | Potency [15] | Potency [17] | Potency [18] | Potency [19]

O=C1C(=O)c2ncccc2-c2cccnc21
active: Potency ([1]; parasite line A) 891 nM | Potency ([1]; parasite line B) 1120 nM | Potency [2] 891 nM | Potency [3] 1000 nM | Potency [4] 1000 nM | Potency [5] 708 nM | Potency [6] 1410 nM | Potency [7] 1000 nM | Potency [8] 3160 nM | Potency [9] 2510 nM | Potency [10] 3160 nM | Potency [11] 953 nM | Potency [12] 1350 nM | Potency [13] 1690 nM | Potency [14] 1690 nM | Potency [15] 1070 nM | Potency [16] 1350 nM | Potency [17] 1260 nM | Potency [18] 1000 nM | Potency [19] 1000 nM

Nc1c(N=Nc2ccc(-c3ccc(N=Nc4cc(S(=O)(=O)O)c5ccccc5c4N)cc3)cc2)cc(S(=O)(=O)O)c2ccccc12
inactive: activity, negative = inhibition ([1]; parasite line A) 6.43% | activity, negative = inhibition ([1]; parasite line B) -3.17% | Potency [2] | Potency [3] | Potency [4] | Potency [5] | Potency [6] | Potency [7] | Potency [8] | Potency [9] | Potency [10] | Potency [11] | Potency [12] | Potency [13] | Potency [14] | Potency [15] | Potency [16] | Potency [17] | Potency [18] | Potency [19]
